Assays:
Conditions in all cases: concentration: 1 μM, replicates: in singlicate; n = 1
LYN = tested on: LYN
LZK = tested on: T1, LZK
T1 construct: gene MAP3K13

MAK = tested on: MAK
MAP3K15 = tested on: MAP3K15
MAP3K1 = tested on: MAP3K1
MAP3K2 = tested on: MAP3K2
MAP3K3 = tested on: MAP3K3
MAP3K4 = tested on: MAP3K4
MAP4K2 = tested on: MAP4K2
MAP4K3 = tested on: MAP4K3
MAP4K4 = tested on: MAP4K4
MAP4K5 = tested on: MAP4K5
MAPKAPK2 = tested on: MAPKAPK2
MAPKAPK5 = tested on: MAPKAPK5
MARK1 = tested on: MARK1
MARK2 = tested on: MARK2
MARK3 = tested on: MARK3
MARK4 = tested on: MARK4
MAST1 = tested on: MAST1
MEK1 = tested on: T2, MEK1
T2 construct: gene MAP2K1
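Further: KINOMEscan kinase panel screen.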

Compound	%Inh (LYN)	%Inh (LZK)	%Inh (MAK)	%Inh (MAP3K15)	%Inh (MAP3K1)	%Inh (MAP3K2)	%Inh (MAP3K3)	%Inh (MAP3K4)	%Inh (MAP4K2)	%Inh (MAP4K3)	%Inh (MAP4K4)	%Inh (MAP4K5)	%Inh (MAPKAPK2)	%Inh (MAPKAPK5)	%Inh (MARK1)	%Inh (MARK2)	%Inh (MARK3)	%Inh (MARK4)	%Inh (MAST1)	%Inh (MEK1)
CC(C)(C)c1ccc(C(=O)Nc2cn3cc(Cl)ccc3n2)cc1	8%	0%	15%	1%	0%	45%	0%	0%	0%	0%	2%	2%	0%	0%	0%	78%	0%	0%	0%	24%
Cl.NC(=O)c1cccc(Nc2nccc(Nc3ccc(Oc4cccc(Cl)c4)c(Cl)c3)n2)c1 [GW659008]	29%	19%	9%	0%	3%	0%	0%	33%	0%	0%	18%	33%	8%	0%	13%	0%	0%	24%	5%	0%
Nc1ncnc2[nH]c(-c3ccccc3)nc12 [AH5015]	7%	0%	0%	0%	16%	0%	0%	0%	0%	0%	4%	0%	12%	0%	0%	0%	0%	0%	0%	0%
COc1ccccc1-c1ccc2c(NC(=O)C3CC3)n[nH]c2n1 [SB-711239]	18%	24%	23%	0%	0%	0%	0%	32%	0%	0%	25%	26%	27%	2%	0%	0%	0%	0%	26%	0%
Cc1nnc(-c2ccc3occ(-c4ccc(S(C)=O)cc4)c3c2)[nH]1 (stereo not shown)	18%	0%	0%	10%	24%	1%	0%	2%	0%	11%	0%	0%	0%	20%	21%	22%	0%	19%	7%	8%
COc1cc2ncn(-c3cc(OCC4CCCO4)c(C(N)=O)s3)c2cc1OC (stereo not shown) [GSK204607]	0%	0%	9%	0%	50%	0%	0%	0%	0%	70%	6%	4%	0%	0%	0%	0%	0%	0%	2%	24%
COc1cccc(NC(=O)NC2CCN(c3ccnc(Nc4ccc(F)cc4)n3)C2)c1 (stereo not shown) [GSK1379721]	0%	17%	32%	0%	5%	0%	0%	13%	2%	0%	83%	96.7%	0%	0%	0%	0%	9%	0%	17%	31%
Cc1ccc(NC(=O)Nc2cc(C(C)(C)C)nn2-c2ccccc2)cc1 [GSK1014915]	0%	0%	10%	16%	17%	17%	0%	3%	0%	10%	19%	11%	25%	0%	0%	0%	17%	10%	0%	0%
O=C(Nc1ccc2c(c1)OCO2)NC1CCN(c2ccnc(Nc3ccc(F)cc3)n2)C1 (stereo not shown) [GSK1379724]	0%	0%	0%	0%	11%	6%	0%	40%	0%	0%	8%	0%	5%	0%	0%	0%	0%	0%	0%	0%
Cn1ccc2ncnc(Oc3ccc(Nc4nc5ccccc5[nH]4)cc3)c21	0%	0%	5%	0%	0%	0%	0%	0%	0%	9%	0%	0%	0%	0%	0%	9%	0%	13%	0%	0%
COc1ccc2nc(-c3cccc(C)n3)nc(Nc3ccncc3)c2c1 [GSK204919]	0%	0%	25%	0%	22%	0%	0%	9%	0%	12%	0%	0%	17%	0%	0%	0%	0%	0%	0%	0%
COC(=O)c1c(-c2ccccc2)c2cc(C(=O)O)ccc2c(=O)n1Cc1ccccc1	16%	0%	0%	8%	0%	0%	0%	4%	0%	0%	0%	7%	3%	0%	0%	3%	0%	0%	0%	0%
COc1ccccc1CNC(=O)c1cc(C(=O)c2ccccc2C)c[nH]1 [GSK364507]	0%	0%	7%	3%	6%	15%	0%	32%	0%	0%	6%	0%	26%	0%	89%	0%	0%	50%	0%	0%
CS(=O)(=O)c1ccc(-c2nc3n(c2-c2ccncc2)CCC3)cc1 [SKF-105942]	3%	0%	25%	0%	0%	3%	0%	35%	0%	2%	0%	0%	36%	0%	0%	0%	0%	0%	0%	0%

— paper PMC5540273 (PLoS ONE, 2017)
